From PubChem BioAssay AID1159580 (chemical genetic matrix, 2015)
Screen size: about 5,500 compounds; about 2,000 (36%) were called active. About 18% were inconclusive and are not listed. Rule as the data show it: active = normalized growth mostly below about 0.91 (no sharp cut-off); inconclusive = no clear call, values can overlap the other calls; inactive = mostly above about 0.92. This is one part of the list.

Test: chemical genetic growth profiling, strain panel (AID 1159580);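 also: tested at 20 µM; growth read once vehicle control cultures reached saturation at 30 °C; 1 = growth at the plate median or of vehicle wells; lower values mean less growth of the strain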
Settings: growth OD

Measured: normalized growth

O=c1[nH]cnc2c1ncn2C1O[C@H](CO)[C@@H](O)[C@H]1O (some centres undefined)
inactive: S. cerevisiae deletion strains, locus YJR075W, strain HOC1, hits give low values 1.01 | S. cerevisiae deletion strains, locus YKL009W, strain mrt4, hits give low values 0.979 | S. cerevisiae deletion strains, locus YKL068W, hits give low values 1.01 | S. cerevisiae deletion strains, locus YKL085W, strain MDH1 (second series), hits give low values 0.998 | S. cerevisiae deletion strains, locus YKL085W, strain MDH1, hits give low values 0.998 | S. cerevisiae deletion strains, locus YKL160W, strain elf1, hits give low values 0.986 | S. cerevisiae deletion strains, locus YKL190W, strain CNB1, hits give low values 1 | S. cerevisiae deletion strains, locus YKR001C, strain vps1, hits give low values 1.06 | S. cerevisiae deletion strains, locus YKR026C, strain gcn3, hits give low values 0.984 | S. cerevisiae deletion strains, locus YKR091W, strain srl3, hits give low values 0.986 | S. cerevisiae deletion strains, locus YLL001W, strain dnm1, hits give low values 1.01 | S. cerevisiae deletion strains, locus YLL026W, hits give low values 0.993 | S. cerevisiae deletion strains, locus YLL041C, strain sdh2, hits give low values 1 | S. cerevisiae deletion strains, locus YLR027C, strain aat2, hits give low values 0.994 | S. cerevisiae deletion strains, locus YLR039C, strain RIC1, hits give low values 1.04 | S. cerevisiae deletion strains, locus YLR058C, strain SHM2, hits give low values 0.999 | S. cerevisiae deletion strains, locus YLR102C, strain apc9, hits give low values 1.04 | S. cerevisiae deletion strains, locus YLR113W, strain HOG1, hits give low values 0.978 | S. cerevisiae deletion strains, locus YLR221C, strain rsa3, hits give low values 0.96 | S. cerevisiae deletion strains, locus YLR258W, strain gsy2, hits give low values 0.99 | S. cerevisiae deletion strains, locus YLR262C, strain YPT6 (second series), hits give low values 1.02 | S. cerevisiae deletion strains, locus YLR262C, strain YPT6, hits give low values 1.05 | S. cerevisiae deletion strains, locus YLR268W, strain sec22, hits give low values 1.05 | S. cerevisiae deletion strains, locus YLR320W, strain mms22, hits give low values 0.959 | S. cerevisiae deletion strains, locus YLR330W, strain CHS5, hits give low values 1.01 | S. cerevisiae deletion strains, locus YLR342W, strain FKS1 (second series), hits give low values 0.996 | S. cerevisiae deletion strains, locus YLR342W, strain FKS1, hits give low values 0.989 | S. cerevisiae deletion strains, locus YLR357W, strain rsc2, hits give low values 0.971 | S. cerevisiae deletion strains, locus YLR370C, strain arc18, hits give low values 0.991 | S. cerevisiae deletion strains, locus YLR371W, strain rom2, hits give low values 1.01 | S. cerevisiae deletion strains, locus YLR384C, strain iki3, hits give low values 0.969 | S. cerevisiae deletion strains, locus YLR418C, strain cdc73, hits give low values 1.01 | S. cerevisiae deletion strains, locus YML016C, strain PPZ1, hits give low values 1 | S. cerevisiae deletion strains, locus YML032C, strain rad52, hits give low values 1.01 | S. cerevisiae deletion strains, locus YML120C, strain ndi1, hits give low values 1.01 | S. cerevisiae deletion strains, locus YML124C, strain tub3, hits give low values 1.02 | S. cerevisiae deletion strains, locus YMR058W, strain fet3, hits give low values 0.992 | S. cerevisiae deletion strains, locus YMR078C, strain ctf18, hits give low values 1.06 | S. cerevisiae deletion strains, locus YMR125W, strain sto1, hits give low values 1.01 | S. cerevisiae deletion strains, locus YMR129W, hits give low values 0.997 | S. cerevisiae deletion strains, locus YMR205C, strain PFK2, hits give low values 0.984 | S. cerevisiae deletion strains, locus YMR223W, strain ubp8, hits give low values 1.01 | S. cerevisiae deletion strains, locus YMR231W, strain pep5, hits give low values 0.977 | S. cerevisiae deletion strains, locus YMR263W, strain SAP30, hits give low values 1 | S. cerevisiae deletion strains, locus YMR307W, strain GAS1, hits give low values 1.01 | S. cerevisiae deletion strains, locus YNL067W, strain RPL9B, hits give low values 1.01 | S. cerevisiae deletion strains, locus YNL071W, strain lat1, hits give low values 1 | S. cerevisiae deletion strains, locus YNL153C, strain GIM3, hits give low values 0.99 | S. cerevisiae deletion strains, locus YNL183C, strain NPR1, hits give low values 0.908 | S. cerevisiae deletion strains, locus YNL209W, strain ssb2, hits give low values 0.995 | S. cerevisiae deletion strains, locus YNL233W, strain BNI4, hits give low values 1.02 | S. cerevisiae deletion strains, locus YNL248C, strain rpa49, hits give low values 0.902 | S. cerevisiae deletion strains, locus YNL250W, strain rad50, hits give low values 1.03 | S. cerevisiae deletion strains, locus YNL271C, strain bni1, hits give low values 1.04 | S. cerevisiae deletion strains, locus YNL298W, strain CLA4, hits give low values 1.03 | S. cerevisiae deletion strains, locus YNL307C, strain MCK1, hits give low values 1.05 | S. cerevisiae deletion strains, locus YNL322C, strain KRE1 (second series), hits give low values 0.985 | S. cerevisiae deletion strains, locus YNR049C, strain mso1, hits give low values 0.978 | S. cerevisiae deletion strains, locus YNR052C, strain pop2, hits give low values 1.02 | S. cerevisiae deletion strains, locus YOL012C, strain htz1 1.16 | S. cerevisiae deletion strains, locus YOL147C, strain pex11, hits give low values 1.04 | S. cerevisiae deletion strains, locus YOR001W, strain rrp6, hits give low values 0.994 | S. cerevisiae deletion strains, locus YOR061W, strain CKA2, hits give low values 1.01 | S. cerevisiae deletion strains, locus YOR069W, strain VPS5, hits give low values 1 | S. cerevisiae deletion strains, locus YOR070C, strain gyp1, hits give low values 0.991 | S. cerevisiae deletion strains, locus YOR080W, strain dia2, hits give low values 0.99 | S. cerevisiae deletion strains, locus YOR083W, strain WHI5, hits give low values 0.998 | S. cerevisiae deletion strains, locus YOR106W, strain vam3, hits give low values 1.01 | S. cerevisiae deletion strains, locus YOR136W, strain idh2, hits give low values 1.02 | S. cerevisiae deletion strains, locus YOR144C, strain elg1, hits give low values 1.03 | S. cerevisiae deletion strains, locus YOR184W, strain ser1, hits give low values 1.05 | S. cerevisiae deletion strains, locus YOR231W, strain MKK1, hits give low values 0.982 | S. cerevisiae deletion strains, locus YOR265W, strain rbl2, hits give low values 0.984 | S. cerevisiae deletion strains, locus YOR270C, strain vph1, hits give low values 0.987 | S. cerevisiae deletion strains, locus YOR290C, strain snf2, hits give low values 1 | S. cerevisiae deletion strains, locus YOR316C, strain cot1, hits give low values 1.04 | S. cerevisiae deletion strains, locus YPL051W, strain arl3, hits give low values 0.977 | S. cerevisiae deletion strains, locus YPL055C, strain LGE1, hits give low values 1.03 | S. cerevisiae deletion strains, locus YPL078C, strain atp4, hits give low values 1 | S. cerevisiae deletion strains, locus YPL106C, strain sse1, hits give low values 1.02 | S. cerevisiae deletion strains, locus YPL240C, strain hsp82, hits give low values 0.984 | S. cerevisiae deletion strains, locus YPL241C, strain CIN2, hits give low values 1 | S. cerevisiae deletion strains, locus YPL256C, strain CLN2, hits give low values 0.965 | S. cerevisiae deletion strains, locus YPR119W, strain clb2, hits give low values 1.06 | S. cerevisiae deletion strains, locus YPR141C, strain kar3, hits give low values 1.03 | S. cerevisiae deletion strains, locus YPR163C, strain tif3, hits give low values 1.02 | S. cerevisiae deletion strains, locus YPR167C, strain met16, hits give low values 1.02 | S. cerevisiae deletion strains, strain wtn01, hits give low values 1.04 | S. cerevisiae strains, strain wild type, hits give low values 1.01
